# From PubChem BioAssay
# How the values were obtained:
# [1] = tested on: Human papillomavirus type 1a protein E7 (residues 44-93); assay: HPV1a E7 fragment binders on microarrays, primary screen, biochemical, small-molecule microarray, residues 44-93, 635 nm fluorescence (AID 1108); settings: small-molecule microarray binding, fluorescence 635 nm; higher = more signal;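 note: E7 fragment applied at 1 µg/mL in TBST for 1 h at 4 C; score combines spot fluorescence with its signal to noise ratio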
# [2] = modulators of HCV replicon luciferase signal, primary screen, HCV replication inhibitor project, Huh7 cells, luciferase reporter (AID 1109); settings: 48 h, higher = more signal;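 note: huh7 hepatoma cells harbouring a luciferase neomycin HCV replicon reporter; luciferase luminescence as measure of HCV replicon replication; test concentration not given here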
# [3] = biological target: Left-right determination factor 2 (Homo sapiens) (UniProt O00292); assay: LEFTY2 binders on small-molecule microarrays, primary screen, biochemical, small-molecule microarray, 635 nm fluorescence scan (AID 1110); settings: LEFTY2 binding, higher = more signal
# Sequence of Left-right determination factor 2 (Homo sapiens) (O00292 whole entry, looked up): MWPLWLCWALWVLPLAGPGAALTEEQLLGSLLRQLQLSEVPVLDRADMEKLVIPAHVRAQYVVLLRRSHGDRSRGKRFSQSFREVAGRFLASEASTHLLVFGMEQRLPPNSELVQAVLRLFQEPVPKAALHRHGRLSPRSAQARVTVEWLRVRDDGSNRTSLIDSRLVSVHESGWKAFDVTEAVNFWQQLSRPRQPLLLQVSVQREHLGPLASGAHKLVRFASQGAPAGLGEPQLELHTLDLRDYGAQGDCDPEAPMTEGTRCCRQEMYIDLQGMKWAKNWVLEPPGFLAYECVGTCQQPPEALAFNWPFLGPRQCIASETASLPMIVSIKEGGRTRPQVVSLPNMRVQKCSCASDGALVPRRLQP
# [4] = biological target: Calmodulin-1 (Homo sapiens) (UniProt P0DP23); assay: CALM1 binders on microarrays, EGTA buffer, profiling panel, biochemical, small-molecule microarray, Cy5-labelled CALM1 (AID 1111); settings: Cy5-CALM1 binding fluorescence, higher = more signal;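 note: labelled calmodulin applied in Tris saline Tween buffer holding calcium plus EGTA and DTT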
# [5] = biological target: Calmodulin-1 (Homo sapiens) (UniProt P0DP23); assay: calcium-bound CALM1 binders on microarrays, profiling panel, artefact control for SMM control-protein annotation, biochemical, small-molecule microarray, Cy5-labelled CALM1, plus calcium (AID 1112); settings: Cy5-CALM1 binding fluorescence, higher = more signal;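 note: score merges spot fluorescence with signal to noise from triplicate slides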
# [6] = small-molecule microarray binders of probe aWnt5a, primary screen, biochemical, biotinylated probe, 635/667 nm fluorescence (AID 1113); settings: higher = more signal;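 note: score merges 667 nm fluorescence intensity with signal-to-noise per printed feature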
# [7] = small-molecule microarray binders of probe aShh, primary screen, biochemical, biotinylated probe, 635/667 nm fluorescence (AID 1114); settings: higher = more signal;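 note: probe is biotin-labelled aShh protein from a stem cell growth factor screen; measures binding of labelled protein to compounds printed on the slide; score merges feature fluorescence at 667 nm with signal-to-noise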
# [8] = small-molecule microarray binders of probe aNog, primary screen, biochemical, biotinylated probe, 635/667 nm fluorescence (AID 1115); settings: higher = more signal;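 note: probe is biotinylated aNog protein used at 0.15 µg/mL for 1 h at 4 C; z-score combines 667 nm fluorescence of each spot with its signal to noise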
# [9] = biological target: Torsin-1A-interacting protein 1 (Homo sapiens) (UniProt Q5JTV8); assay: LAP1 binders from COS7 cell lysate, primary screen, small-molecule microarray, 635/667 nm fluorescence (AID 1116); settings: COS7-hLAP1 lysate binding, 635 nm fluorescence, higher = more signal
# Sequence of Torsin-1A-interacting protein 1 (Homo sapiens) (Q5JTV8 whole entry, looked up): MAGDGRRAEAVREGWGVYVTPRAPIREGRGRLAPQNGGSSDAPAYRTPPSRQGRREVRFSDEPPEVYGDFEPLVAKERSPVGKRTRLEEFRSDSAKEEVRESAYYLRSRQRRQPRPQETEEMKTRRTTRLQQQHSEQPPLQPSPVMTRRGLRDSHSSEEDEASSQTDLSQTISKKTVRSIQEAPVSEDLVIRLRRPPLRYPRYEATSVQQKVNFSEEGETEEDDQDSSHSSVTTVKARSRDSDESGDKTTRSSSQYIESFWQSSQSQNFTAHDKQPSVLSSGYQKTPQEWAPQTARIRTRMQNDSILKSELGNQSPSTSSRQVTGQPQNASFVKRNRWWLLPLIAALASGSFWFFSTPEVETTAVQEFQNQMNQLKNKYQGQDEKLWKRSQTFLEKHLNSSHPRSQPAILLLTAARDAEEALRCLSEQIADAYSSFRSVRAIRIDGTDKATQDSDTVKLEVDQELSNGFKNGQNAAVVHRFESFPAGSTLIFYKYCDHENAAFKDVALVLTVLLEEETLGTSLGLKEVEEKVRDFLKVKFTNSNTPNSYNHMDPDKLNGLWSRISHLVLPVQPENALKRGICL
# [10] = biological target: Alpha-bungarotoxin (Bungarus multicinctus) (UniProt P60615); assay: alpha-bungarotoxin binders on microarray, profiling panel, artefact control for SMM control protein annotation, biochemical, small-molecule microarray, Alexa647 label, 635/667 nm fluorescence (AID 1117); settings: alpha-BTX-A647 binding fluorescence, higher = more signal
# Sequence of Alpha-bungarotoxin (Bungarus multicinctus) (P60615 whole entry, looked up): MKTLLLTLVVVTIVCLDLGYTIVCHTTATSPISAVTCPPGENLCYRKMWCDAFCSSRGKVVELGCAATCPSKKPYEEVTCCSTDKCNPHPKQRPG
SMILES,composite z-score [1],z-score [2],composite z-score [3],composite z-score [4],composite z-score [5],composite z-score [6],composite z-score [7],composite z-score [8],composite z-score [9],composite z-score [10]
CCOc1cc(C(O)C2C=CC3C(=O)N(c4ccccc4)C(=O)C3N2Nc2ccccc2)ccc1O (stereo not given),1.31,-0.0374,0.181,0.0041,-0.748,-0.0312,0.191,0.387,0.604,0.147
CCOC(=O)C[C@H]1[C@H](OC(=O)Cc2ccc3c(c2)OCO3)[C@@H](NC(=O)c2ccc(-c3ccccc3)cc2)c2cc(OCCCO)ccc2N1C(=O)c1ccc2ccccc2n1,0.226,-1.37,0.445,0.284,-0.788,-0.0828,-0.146,-0.261,0.142,0.0797
CCCC[C@@H]1C[C@H]1[C@@H](NC(=O)c1ccco1)c1ccc(C(=O)OC)cc1,0.0703,-1.07,-0.423,0.0927,0.555,-0.027,-0.217,-0.261,-0.392,-0.335
O=C(NCc1ccc(F)cc1)[C@H]1C[C@H]2C(=O)N[C@@H](Cc3ccccc3)C(=O)N2[C@H]1c1ccc(O)cc1,0.335,-0.522,-0.469,0.0755,0.531,-0.148,-0.244,-0.235,0.33,-0.051
CN1C(=O)C2C=CC(C(O)c3ccc(I)cc3)N(N3CCCCC3)C2C1=O (stereo not given),1.43,-0.435,0.0759,1.64,0.219,0.0599,0.184,1.34,1.19,1.22
COC(=O)[C@@]1(Cc2ccc(F)cc2)[C@H]2c3cc(C(=O)N(C)C)n(CC4CC4)c3C[C@H]2CN1C(=O)c1ccccc1,1.45,-1.14,0.0265,2.21,1.39,1.05,1.38,0.816,0.156,1.69
CCOC(=O)C[C@H]1[C@H](OC(=O)Cc2ccc3c(c2)OCO3)[C@@H](NC(=O)c2ccc(-c3ccccc3)cc2)c2cc(OCCCO)ccc2N1C(=O)Cc1ccc(OC)cc1,0.911,-1.48,0.253,0.644,0.0039,0.0673,0.173,0.0804,0.521,-0.256
CN(C)CCCNC(=O)[C@@]1(C)c2ccccc2C(=O)N(Cc2cc(F)cc(C(F)(F)F)c2)[C@H]1c1ccc(CO)cc1,-0.0947,-1.8,-1.66,-0.483,-0.643,-0.251,0.0121,0.338,-0.94,1.32
C#CCN(CC1=CCCCC1)[C@H](c1ccccc1Br)[C@@H](O)Cc1ccccc1,-0.0413,-2.33,-1.07,-0.929,-0.568,-0.118,0.108,-0.368,0.632,0.92
CC(C)C[C@@H]1NC(=O)[C@@H]2C[C@H](C(=O)NCCCCCN)[C@H](c3cccc(OCCO)c3)N2C1=O,0.828,-0.352,0.197,1.36,0.615,-0.0896,-0.153,-0.282,1.36,0.417
COCCOC(=O)N1C(=O)[C@@]2(c3cc(C#CCCO)ccc31)[C@H](C(=O)N1CCN(c3ncccn3)CC1)[C@H]1C(=O)O[C@H](c3ccccc3)[C@H](c3ccccc3)N1[C@@H]2c1ccccc1OCCO,1.37,-1.86,0.56,1.72,0.55,-0.0614,-0.214,0.207,0.249,0.64
NCCCCCNC(=O)[C@@H]1C[C@@H]2C(=O)N[C@@H](Cc3ccccc3)C(=O)N2[C@@H]1c1cccc(OCCO)c1,0.762,-0.988,-0.178,0.429,0.791,0.404,-0.0652,0.0256,0.362,1.69
COc1ccc(C(O)C2C=CC3C(=O)N(C)C(=O)C3N2N2CCCCC2)c2ccccc12 (stereo not given),1.43,-0.534,-0.129,1.26,0.639,0.131,0.476,-0.0646,0.826,1.34
COc1cc(CO)cc(I)c1O[C@H]1C=C(C(=O)NCCO)C[C@@H](N(CCN2CCOCC2)C(=O)C2CCOC2)[C@@H]1O (stereo not given in full),-0.923,-0.282,0.897,-0.0002,-0.543,-0.247,0.0639,-0.281,0.085,0.0392
O=C1O[C@@H](c2ccccc2)[C@@H](c2ccccc2)N2[C@@H](c3ccc(OCCO)cc3)[C@]3(C(=O)Nc4ccccc43)[C@@H](C(=O)NC[C@H](O)c3ccccc3)[C@H]12,1.28,-2.1,1.04,0.158,0.0233,-0.0768,-0.2,0.0597,1.3,0.362
COC(=O)[C@@]1(Cc2ccc(F)cc2)[C@H]2c3cc(C(=O)N(C)C)n(Cc4nc5ccccc5[nH]4)c3C[C@H]2CN1C(=O)c1ccccc1,1.32,-0.494,-0.423,1.42,0.114,0.178,0.603,0.485,0.778,0.324
Cc1ccc(C(C)CC(O)C2C=CC3C(=O)N(c4ccccc4)C(=O)C3N2Nc2ccc([N+](=O)[O-])cc2)o1 (stereo not given),1.41,-0.212,0.135,1.17,-0.284,-0.0792,-0.229,0.437,0.866,1.3
